Results from PubChem BioAssay (EPA / NIEHS).
“And” between values parts separate entries of the source, which are not always exact repeats. Equal values may be shown once. Inconclusive results are not listed. A structure can be active in one record and inactive in another. The source made the active and inactive calls. How the source made its calls, unless noted: active means hit-call score of the fitted dose curve at least 0.9, where 1 is the maximum; inactive means score below 0.9.

Key:
[1] = BSK_BT_PBMCCytotoxicity: PBMC Cytotoxicity Assessment in the BioMAP Diversity Plus: BT Assay (AID 2284225); settings: primary human B cells with PBMC;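 further: PBMC viability measured by Alamar Blue dye reduction fluorescence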
Summary of the method: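 Viability by Alamar Blue reduction (6 h, ex/em 546/580 nm) after 90 h culture of SEB/TSST-1-activated PBMC (20 ng/mL each) given compound 1 h before activation. DMSO served as baseline for curve fitting.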

[2] = read-out: Secreted IgG (sIgG), gene 3500; assay: BSK_BT_sIgG: BioMAP Diversity Plus: BT Assay for Secreted IgG (sIgG) Biomarker Activity (AID 2284226); settings: primary human B cells with PBMC
Summary of the method: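 Cells (B cells with peripheral blood mononuclear cells) are dosed, cultured 24 h, then supernatant IgG is measured by ELISA. DMSO serves as negative control; curves are fitted for signal increase.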

[3] = BSK_BT_Bcell_Proliferation: Viability Assessment in the BioMAP Diversity Plus: BT Assay for B cell Proliferation (AID 2284227); settings: primary human B cells with PBMC
Summary of the method: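 SRB-based protein staining (0.1% SRB after 10% TCA fixation, 560 nm) quantifies proliferation in human B cells co-cultured with PBMC, 72 h post-dosing, with signal gain scored relative to DMSO negative control.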

[4] = read-out: Interleukin 6 (IL6), IL6 (gene 3569); assay: BSK_BT_xIL6: BioMAP Diversity Plus: BT Assay for Interleukin 6 (IL6) Biomarker Activity (AID 2284228); settings: primary human B cells with PBMC
Summary of the method: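 Secreted IL-6 in the primary human B cell plus PBMC system, measured by Luminex at 24 h post-chemical, DMSO as baseline. Alamar Blue viability: 75,000 cells/well, chemical 1 h before SEB/TSST-1 (20 ng/mL each), 90 h, then 6 h dye.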

[5] = read-out: Interleukin 17A (IL17A), IL17A (gene 3605); assay: BSK_BT_xIL17A: BioMAP Diversity Plus: BT Assay for Interleukin 17A (IL17A) Biomarker Activity (AID 2284229); settings: primary human B cells with PBMC
Summary of the method: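 Luminex xMAP quantification of secreted IL-17A after 24 h chemical exposure of a primary human B cell/PBMC co-culture. Signal increases fitted relative to DMSO negative control.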

[6] = CCTE_Mundy_HCI_hNP1_Pro_ResponderAvgInten: CCTE's Proliferation Assay in human neuroprogenitor cells, Mundy Lab (AID 2284224; active means hit-call score of the fitted dose curve at least 0.9, where 1 is the maximum;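 further: human neural progenitor cells hNP1 derived from WA09 embryonic stem cells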)
Summary of the method: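 Proliferation was scored as BrdU labelling intensity in human neural progenitors derived from WA09 embryonic cells, measured 26.25 hours after chemical dosing. Activity was fitted relative to DMSO.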

[7] = TAMU_PeakParms_SingleDonor1434_Chronotropy: Texas A&M University (TAMU) 1.5-hr Human Induced Pluripotent Stem Cell (iPSC)-derived Cardiomyocytes Calcium (Ca+2) Flux Assay for Cardiotoxicity: Chronotropy (changes in peak frequency) (AID 2284217); settings: actives raise or lower the signal
Summary of the method: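 Beat frequency of single-donor iPSC cardiomyocytes was recorded through a calcium-sensitive dye 1.5 hours after exposure to four concentrations up to 100 uM. An EC05 point of departure was derived.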

[8] = IUF_NPC1a_proliferation_area_72hr: Leibniz Research Institute for Environmental Medicine (IUF) 72-hour Neural Progenitor Cell Proliferation Area Assay (NPC1a) (AID 2284208)
Summary of the method: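 Proliferation read as increase in sphere area by phase-contrast imaging over 72 h continuous compound exposure (no renewal) of hNPC spheres grown with EGF/FGF at 37C, 5% CO2. Growth-factor withdrawal served as positive control; DMSO as baseline.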

[9] = IUF_NPC1_viability_72hr: Viability Assessment at 72 hours in the Leibniz Research Institute for Environmental Medicine (IUF) Neural Progenitor Cell Proliferation Assay (NPC1) (AID 2284209)
Summary of the method: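 Spheres of primary human neural progenitors were plated singly in proliferation medium and treated for 72 h. Mitochondrial reduction of resazurin was then measured by fluorescence and analysed against DMSO controls.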

[10] = CCTE_Mundy_HCI_Cortical_Synap_Neur_Matur_NeuriteSpotCountPerNeuriteLength: CCTE's Synaptogenesis and Neurite Maturation Assay in rat cortical cells for Neurite Spot Count per Neurite Length, Mundy Lab (AID 2284210)
Summary of the method: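 Synaptophysin spots per unit neurite length, measured by automated imaging of MAP2/synaptophysin/Hoechst-stained neurons. Cultures from rat cortex received chemical at DIV 7 with media change through DIV 12; glial growth arrested by AraC at DIV 5; DMSO baseline.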

[11] = CCTE_Mundy_HCI_Cortical_NOG_NeuriteLength: CCTE's Neurite Outgrowth Assay in rat cortical cells for Neurite Length, Mundy Lab (AID 2284213);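 on AC50: neurites imaged about 48 to 50 h after chemical exposure began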
Summary of the method: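 First, rat primary cortical cells were plated and, 2 h later, given test chemical as a 1/10 dilution. Finally, βIII-tubulin immunostaining enabled automated imaging of neurite length.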

[12] = CCTE_Mundy_HCI_Cortical_Synap_Neur_Matur_NeuriteSpotCountPerNeuron: CCTE's Synaptogenesis and Neurite Maturation Assay in rat cortical cells for Neurite Spot Count per Neuron Count, Mundy Lab (AID 2284215)
Summary of the method: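 High-content imaging counts synaptophysin puncta along MAP2-labelled neurites per neuron after chemical exposure of rat cortical cells from DIV 7 to termination at DIV 12 (AraC added DIV 5). Loss of signal relative to DMSO.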

[13] = CCTE_Mundy_HCI_Cortical_Synap_Neur_Matur_SynapseCount: CCTE's Synaptogenesis and Neurite Maturation Assay in rat cortical cells for Synapse Count, Mundy Lab (AID 2284218)
Summary of the method: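 Cells were plated, allowed 2 hr to attach, treated with AraC at DIV 5, then exposed to chemicals from DIV 7 until DIV 12. After fixation and MAP2/synaptophysin immunolabelling, synapses per neuron were quantified by automated imaging against DMSO.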

[14] = CCTE_Mundy_HCI_hN2_NOG_NeuriteCount: CCTE's Neurite Outgrowth Assay in human hN2 cells for Neurite Count, Mundy Lab (AID 2284219; active means hit-call score of the fitted dose curve at least 0.9, where 1 is the maximum)
Summary of the method: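 In this morphology assay, hNP1-derived neurons received test chemical 2 h post-plating and were fixed two days later in warm paraformaldehyde/sucrose containing Hoechst 33342. Neurites, labelled by rabbit anti-βIII-tubulin (1:800) and Alexa Fluor-488 (1:500), were counted automatically.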

[15] = CCTE_Mundy_HCI_hN2_NOG_NeuriteLength: CCTE's Neurite Outgrowth Assay in human hN2 cells for Neurite Length, Mundy Lab (AID 2284220; active means hit-call score of the fitted dose curve at least 0.9, where 1 is the maximum)
Summary of the method: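 Plate hNP1-derived neurons, then add chemical 2 h later as a 1/10 dilution. Stain with anti-βIII-tubulin then Alexa Fluor-488 secondary, and image automatically to measure neurite length.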

[16] = CCTE_Mundy_HCI_Cortical_Synap_Neur_Matur_CellBodySpotCount: CCTE's Synaptogenesis and Neurite Maturation Assay in rat cortical cells for Cell Body Spot Count, Mundy Lab (AID 2284223)
Summary of the method: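 High-content imaging counts synaptophysin puncta on neuronal cell bodies per neuron after MAP2/synaptophysin immunostaining. Rat primary cortical cells, glia arrested with AraC at DIV 5, were exposed DIV 7–12; signal decrease measured against DMSO.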

[17] = CCTE_Mundy_HCI_Cortical_Synap_Neur_Matur_NeuriteLength: CCTE's Synaptogenesis and Neurite Maturation Assay in rat cortical cells for Neurite Length, Mundy Lab (AID 2284214)
Summary of the method: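 Cultures of rat primary cortical cells received chemical at DIV 7 and were fixed at DIV 12, after glial arrest with AraC at DIV 5. Neurite length was measured by automated imaging of MAP2 immunofluorescence.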

[18] = CCTE_Mundy_HCI_Cortical_Synap_Neur_Matur_BPCount: CCTE's Synaptogenesis and Neurite Maturation Assay in rat cortical cells for Branch Point Count, Mundy Lab (AID 2284211)
Summary of the method: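 HCI read-out of branch points from MAP2/synaptophysin/Hoechst immunofluorescence; rat cortical cultures, AraC DIV 5, dosing DIV 7, fixed DIV 12; fit in positive direction vs DMSO baseline.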

[19] = CCTE_Mundy_HCI_Cortical_NOG_NeuriteCount: CCTE's Neurite Outgrowth Assay in rat cortical cells for Neurite Count, Mundy Lab (AID 2284212);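 further: cells fixed about two days after chemical exposure began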
Summary of the method: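 Rat cortical primary cells; compound added 2 h post-plating, 1/10 dilution of working solution. Anti-betaIII-tubulin/AF488 ICC; ArrayScan neurite count vs DMSO.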

[20] = CCTE_Mundy_HCI_Cortical_Synap_Neur_Matur_NeuriteCount: CCTE's Synaptogenesis and Neurite Maturation Assay in rat cortical cells for Neurite Count, Mundy Lab (AID 2284222)
Summary of the method: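 Chemical exposure runs DIV 7–12 in rat cortical cultures, glia suppressed by AraC at DIV 5; measurement is at DIV 12. Imaging-derived neurite counts are fitted against DMSO baseline.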

Measured: AC50

OCCC(F)(F)C(F)(F)C(F)(F)C(F)(F)C(F)(F)C(F)(F)F
active: [1] 30 µM | [4] 49.1 µM | [5] 43.1 µM
inactive: [1] | [2] | [3] | [4] | [5]

FC(F)(I)C(F)(F)C(F)(F)C(F)(F)C(F)(F)C(F)(F)I
active: [1] 25.6 µM [middle of 5 runs] | [3] 20.6 µM [middle of 5 runs]

C=C(C)C(=O)OCCC(F)(F)C(F)(F)C(F)(F)C(F)(F)C(F)(F)C(F)(F)F
inactive: [6] | [1] | [2] | [3] | [4] | [5]

C[C@@H]1C[C@H]2[C@@H]3CCC4=CC(=O)C=C[C@]4(C)[C@@]3(F)[C@@H](O)C[C@]2(C)[C@@]1(O)C(=O)COP(=O)(O)O
inactive: [1] | [2] | [3]
active: [1] 0.485 µM | [4] 863 nM and 1.34 µM | [5] 0.1 µM

c1ccc2cc3c(ccc4ccccc43)cc2c1
inactive: [7]

c1ccc2c(c1)ccc1ccccc12
inactive: [7]

NCC(F)(F)C(F)(F)C(F)(F)C(F)(F)C(F)(F)C(F)(F)C(F)(F)F
inactive: [1] | [2] | [3] | [4] | [5]

CC1=C(/C=C/C(C)=C/C=C/C(C)=C/C(=O)O)C(C)(C)CCC1
active: [8] 4.35 µM | [11] 6.25 µM | [14] 12.1 µM | [15] 0.417 µM
inactive: [9] | [10] | [12] | [13] | [16]

CN1CCC[C@H]1c1cccnc1
inactive: [8] | [9] | [10] | [11] | [17] | [12] | [13] | [15] | [16]

CCCCCCCCCCCCCC[N+](C)(C)C
active: [1] 11.5 µM | [2] 45.3 nM | [3] 2.81 µM | [4] 4.27 µM | [5] 1.48 µM

CC#C[C@]1(O)CC[C@H]2[C@@H]3CCC4=CC(=O)CCC4=C3[C@@H](c3ccc(N(C)C)cc3)C[C@@]21C
inactive: [8] | [9]
active: [10] 25.7 µM | [18] 18.4 µM and 27.4 µM | [19] 62 µM and 24.4 µM | [11] 50 µM and 23.6 µM | [17] 15.9 µM and 27.7 µM | [12] 13.3 µM and 25.5 µM | [7] 0.216 µM | [13] 13.3 µM and 25.1 µM | [20] 17.9 µM and 23.1 µM | [16] 16.7 µM and 24.8 µM | [6] 18 µM and 23.2 µM

c1ccc2c(c1)Cc1ccccc1-2
active: [7] 50 µM

OCCC(F)(F)C(F)(F)C(F)(F)C(F)(F)C(F)(F)C(F)(F)C(F)(F)C(F)(F)F
inactive: [6]
active: [1] 43.4 µM and 40.7 µM | [2] 50.6 µM and 53.6 µM | [3] 45.1 µM and 45.8 µM | [4] 53.1 µM and 52.6 µM | [5] 44.1 µM and 43.9 µM
